# Measurements published in PubChem BioAssay.
# Assay: probe aInhba binding on compound microarray – biochemical, small-molecule microarray, 635/667 nm fluorescence, primary screen (AID 1148);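 further: score merges 667nm spot fluorescence with signal-to-noise for antibody binding to printed compounds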
# Conditions: higher = more signal
row,Structure (SMILES),composite z-score
1,CCOC(=O)[C@H](Cc1ccccc1)NC(=O)CCC1CC(OC(=O)NCc2ccc3c(c2)OCO3)CC2(CCCC(COC(=O)NCCOC)O2)O1 (stereo partly drawn),-0.016
2,CCOC(=O)[C@H](Cc1ccccc1)NC(=O)CCC1CC(OC(=O)NCc2ccc3c(c2)OCO3)CC2(CCCC(COC(=O)NCCCN3CCCC3=O)O2)O1 (stereo partly drawn),-0.0736
3,COC(=O)[C@H](C)NC(=O)CCC1CC(OC(=O)NCCc2ccc(F)cc2)CC2(CCCC(COC(=O)NCCOc3ccccc3)O2)O1 (stereo partly drawn),-0.0059
4,O=C1CCCC=C1C(O)C1CCCCC1 (stereo not drawn),-0.122
5,CCOC(=O)NN=C1C[C@@H](O)[C@@H](O)[C@@H]2[C@@H]3C(=O)N(c4ccc(F)cc4F)C(=O)[C@@H]3CC[C@H]12,-0.0962
6,CC(=O)OC[C@H]1O[C@H](CC=NO[C@@H](C)c2cc(-c3c(C)cc(C)cc3C)no2)C=C[C@@H]1OC(C)=O,-0.175
7,CCOC(=O)CCN1C(=O)[C@H]2[C@H]3[C@H](O)[C@H](O)CC(=NO[C@@H]4O[C@H](CO)[C@@H](O)[C@H](O)[C@H]4O)[C@H]3CC[C@H]2C1=O,-0.05
8,CCOC(=O)[C@H](CC(C)C)NC(=O)CCC1CC(OC(=O)NCCc2ccc(F)cc2)CC2(CCCC(COC(=O)NCc3cccc(C(F)(F)F)c3)O2)O1 (stereo partly drawn),-0.0762
9,C[C@H]1CC[C@@H](C(=O)O)N[C@@H]1c1cccc(N2CCCC2=O)c1,-0.134
10,CC(=O)OC[C@H]1O[C@@H](ON=C2[C@H]3CCn4c(=O)n(-c5ccccc5)c(=O)n4[C@H]3[C@H](O)[C@@H]3O[C@H]23)[C@H](OC(C)=O)[C@@H](OC(C)=O)[C@@H]1OC(C)=O,0.0282
11,CCOC(=O)[C@H](CC(C)C)NC(=O)CCC1CC(OC(=O)NCCc2ccc(F)cc2)CC2(CCCC(COC(=O)NCCCN3CCCC3=O)O2)O1 (stereo partly drawn),-0.0195
12,CC(CCC(=O)OC[C@H]1O[C@H](C#Cc2ccccc2)C=C[C@@H]1Oc1ccc(C)cc1)=NOC[C@@H](C)[C@H](OCc1ccccc1)C(C)C,-0.128
13,CCOC(=O)[C@H](Cc1ccccc1)NC(=O)CCC1CC(OC(=O)NCc2cccc3ccccc23)CC2(CCCC(COC(=O)NCCc3ccccc3OC)O2)O1 (stereo partly drawn),-0.0552
14,COC(=O)[C@H](C)NC(=O)CCC1CC(OC(=O)NCCc2ccc(F)cc2)CC2(CCCC(COC(=O)NCCc3ccccc3OC)O2)O1 (stereo partly drawn),-0.343
15,CCOC(=O)NN=C1C[C@@H](O)[C@@H](O)[C@@H]2[C@@H]3C(=O)N(C[C@@H]4CCCO4)C(=O)[C@@H]3CC[C@H]12,-0.004
16,CON=C1c2cc(OC)ccc2O[C@H](c2cccc(OC)c2)[C@H]1O,-0.016
17,COC(=O)[C@H](C)NC(=O)CCC1CC(OC(=O)NCc2ccc3c(c2)OCO3)CC2(CCCC(COC(=O)NCCC(C)C)O2)O1 (stereo partly drawn),-0.224
18,C[C@H]1C=CCC(=O)OC[C@H](C)C(=O)N2CCC[C@H]2C(=O)OC1,-0.182
19,CCCNC(=O)OC[C@H]1O[C@H](CCON=C2C[C@@H](O)[C@@H](O)[C@@H]3[C@@H]4C(=O)N(CC)C(=O)[C@@H]4CC[C@@H]23)C=C[C@@H]1Oc1ccc(OC)cc1,0.0256
20,COC(=O)[C@@H]1CC[C@H](C)[C@@H](c2ccc(C)cc2)N1C(=O)c1ccc(C=NO[C@@H](C)c2cc(-c3c(C)cc(C)cc3C)no2)cc1,-0.0986
21,CC(C)(C)N1C(=O)[C@H]2[C@H]3[C@H](O)[C@H](O)CC(=NNC(=O)OCc4ccccc4)[C@H]3CC[C@H]2C1=O,0.125
22,CO[C@@H]1COC(=O)CC=C[C@H](C)[C@H](OC)COC(=O)[C@@H]2CCCN2C(=O)CC=C[C@H]1C,-0.0112
23,Cc1cc2c(nc1C)CCCCN2CC(O)CN1CCCc2nc(-c3ccc(Br)cc3)ccc21 (stereo not drawn),0.0541
24,COc1ccc(O[C@H]2C=C[C@@H](C#Cc3ccccc3)O[C@@H]2CO)cc1,-0.182
25,C#CCCCON=C1C[C@@H](O)[C@@H](O)[C@@H]2[C@@H]3C(=O)N(C[C@@H]4CCCO4)C(=O)[C@@H]3CC[C@H]12,-0.128
26,O=C1[C@H]2[C@H]3[C@H](O)[C@H](O)CC(=NO[C@@H]4O[C@H](CO)[C@@H](O)[C@H](O)[C@H]4O)[C@@H]3CC[C@H]2C(=O)N1c1cccc(Oc2ccccc2)c1,-0.0504
27,CC#CCOCCC=C1c2ccccc2[C@@H](OC)[C@@H]1C,-0.122
28,CCOC(=O)[C@H](CC(C)C)NC(=O)CCC1CC(OC(=O)NCc2ccc3c(c2)OCO3)CC2(CCCC(COC(=O)NCCOc3ccccc3)O2)O1 (stereo partly drawn),-0.0719
